The values below come from publication PMC8384837, “Expanding the binding specificity for RNA recognition by a PUF domain”.

Holding throughout (assay): yeast three-hybrid, YBZ-1, SC-Leu-His + 0.5 mM 3-AT, 4 days
Common to all, as to conditions: tags: N-Gal4 AD-HA kept; label: inside an RPR1-promoter hybrid RNA with tandem MS2 sites; ssRNA

The target in one test is PUM1 PUF domain R1-RTR (Homo sapiens, UniProt Q14671 828-1176, S863R;R864T;Q867R). The gist of the method:
(§1)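 Matching RNA elements and Pumilio-1 PUF domain libraries, randomized at the three base-contacting residues of every repeat, were co-expressed from a centromeric plasmid in strain YBZ-1 (LexA–MS2 coat fusion, HIS3 reporter). The repeat regions were PCR-amplified and Illumina-sequenced from cells grown four days on SC-Leu (input) or SC-Leu-His + 0.5 mM 3-AT (selection). The interaction score is the log change in variant frequency from input to selection. It is computed in log2, with a pseudocount of 1 for absent variants.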

The target in the next test is PUM1 PUF domain R8-IWR (Homo sapiens, UniProt Q14671 828-1176, N1122I;Y1123W;Q1126R). The gist of the method:
as §1

The target of another test is PUM1 PUF domain R4-PTC (Homo sapiens, UniProt Q14671 828-1176, N971P;H972T;Q975C). The gist of the method:
as §1

The target in a further test is PUM1 PUF domain R4-ARM (Homo sapiens, UniProt Q14671 828-1176, N971A;H972R;Q975M). The gist of the method:
as §1

The next test concerns the target PUM1 PUF domain R3-CRD (Homo sapiens, UniProt Q14671 828-1176, Q939D). The essentials:
as §1

Another test addresses PUM1 PUF domain R4-SNY (Homo sapiens, UniProt Q14671 828-1176, N971S;H972N;Q975Y). The essentials: as §1
The next test concerns the target PUM1 PUF domain R7-RRS (Homo sapiens, UniProt Q14671 828-1176, S1079R;N1080R;E1083S). The gist of the method: as §1
A further test concerns the target PUM1 PUF domain R7-AVK (Homo sapiens, UniProt Q14671 828-1176, S1079A;N1080V;E1083K). The gist of the method: as §1
The target of another test is PUM1 PUF domain R2-VFR (Homo sapiens, UniProt Q14671 828-1176, N899V;Y900F;Q903R). The gist of the method: as §1
A further test deals with PUM1 PUF domain R2-VHP (Homo sapiens, UniProt Q14671 828-1176, N899V;Y900H;Q903P). The gist of the method:
as §1

Sequence of PUM1 PUF domain R2-VHP (Q14671 828-1176 N899V/Y900H/Q903P): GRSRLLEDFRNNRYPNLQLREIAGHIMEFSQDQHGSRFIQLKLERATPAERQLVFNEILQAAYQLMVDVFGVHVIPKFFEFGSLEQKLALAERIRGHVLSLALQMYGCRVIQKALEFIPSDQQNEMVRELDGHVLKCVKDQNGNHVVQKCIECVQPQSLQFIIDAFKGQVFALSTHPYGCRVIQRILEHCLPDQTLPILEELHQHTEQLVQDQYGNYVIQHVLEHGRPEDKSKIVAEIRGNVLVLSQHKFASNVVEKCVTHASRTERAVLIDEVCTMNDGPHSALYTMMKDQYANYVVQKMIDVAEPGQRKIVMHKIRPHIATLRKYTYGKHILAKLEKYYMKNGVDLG
Sequence of PUM1 PUF domain R2-VFR (Q14671 828-1176 N899V/Y900F/Q903R): as the sequence (Q14671 828-1176 N899V/Y900H/Q903P) above, with H73F, P76R counted along it

Regarding “GGCUAGAACUAGUGGAUCCCCCGGCGCCCGGCGGCUCGAGCCCGGGUAAGUGUAAAUUGUCUGCAUGCCGCCGGGCGCCAUGCCUGCAGGUCGACUCUAGAAAACAUG”, in the test with PUM1 PUF domain R1-RTR, the binding signal was 2.2 log2 enrichment (interaction score).

For “GGCUAGAACUAGUGGAUCCCCCGGCGCCCGGCGGCUCGAGCCCGGGUAAGUGUAAAUAGUCUGCAUGCCGCCGGGCGCCAUGCCUGCAGGUCGACUCUAGAAAACAUG”, the binding signal in the test with PUM1 PUF domain R8-IWR is 3.98 log2 enrichment (interaction score); in the test with PUM1 PUF domain R4-PTC, 3.57 log2 enrichment (interaction score); with PUM1 PUF domain R4-ARM, 4.11 log2 enrichment (interaction score); with PUM1 PUF domain R3-CRD, 5 log2 enrichment (interaction score); in the test with PUM1 PUF domain R4-SNY, 2.33 log2 enrichment (interaction score). Consider “GGCUAGAACUAGUGGAUCCCCCGGCGCCCGGCGGCUCGAGCCCGGGUAAGCGUAAAUAGUCUGCAUGCCGCCGGGCGCCAUGCCUGCAGGUCGACUCUAGAAAACAUG”, for which the binding signal with PUM1 PUF domain R8-IWR was 5.25 log2 enrichment (interaction score). Take “GGCUAGAACUAGUGGAUCCCCCGGCGCCCGGCGGCUCGAGCCCGGGUAAGUCUAAAUAGUCUGCAUGCCGCCGGGCGCCAUGCCUGCAGGUCGACUCUAGAAAACAUG”: the binding signal with PUM1 PUF domain R7-RRS was 4.47 log2 enrichment (interaction score). On to “GGCUAGAACUAGUGGAUCCCCCGGCGCCCGGCGGCUCGAGCCCGGGUAAGUUUAAAUAGUCUGCAUGCCGCCGGGCGCCAUGCCUGCAGGUCGACUCUAGAAAACAUG”, for which the binding signal with PUM1 PUF domain R7-RRS was 4.29 log2 enrichment (interaction score); with PUM1 PUF domain R7-AVK, 4.11 log2 enrichment (interaction score). With “GGCUAGAACUAGUGGAUCCCCCGGCGCCCGGCGGCUCGAGCCCGGGUAAGUGUAAUUAGUCUGCAUGCCGCCGGGCGCCAUGCCUGCAGGUCGACUCUAGAAAACAUG”, in the test with PUM1 PUF domain R3-CRD, the binding signal is 1.14 log2 enrichment (interaction score). In the case of “GGCUAGAACUAGUGGAUCCCCCGGCGCCCGGCGGCUCGAGCCCGGGUAAGUGUAAAAAGUCUGCAUGCCGCCGGGCGCCAUGCCUGCAGGUCGACUCUAGAAAACAUG”, the binding signal in the test with PUM1 PUF domain R2-VFR is 5.64 log2 enrichment (interaction score); with PUM1 PUF domain R2-VHP it was 2.73 log2 enrichment (interaction score). In the case of “GGCUAGAACUAGUGGAUCCCCCGGCGCCCGGCGGCUCGAGCCCGGGUAAGUGUAUAUAGUCUGCAUGCCGCCGGGCGCCAUGCCUGCAGGUCGACUCUAGAAAACAUG”, the binding signal with PUM1 PUF domain R4-ARM was 1.47 log2 enrichment (interaction score). Turning to “GGCUAGAACUAGUGGAUCCCCCGGCGCCCGGCGGCUCGAGCCCGGGUAAGUGUAAAUCGUCUGCAUGCCGCCGGGCGCCAUGCCUGCAGGUCGACUCUAGAAAACAUG”, the binding signal with PUM1 PUF domain R1-RTR was 1.13 log2 enrichment (interaction score). On to “GGCUAGAACUAGUGGAUCCCCCGGCGCCCGGCGGCUCGAGCCCGGGUAAGUGUACAUAGUCUGCAUGCCGCCGGGCGCCAUGCCUGCAGGUCGACUCUAGAAAACAUG”, for which the binding signal with PUM1 PUF domain R4-ARM is 2.37 log2 enrichment (interaction score).
